# Source: PubChem BioAssay (Sanford-Burnham Center for Chemical Genomics)
# Rows were chosen to be rich in hits. Some 28% of all compounds tested hit in one or more screens of this group.
# CD11b adhes inh: inhibitors of CD11b/CD18 adhesion to fibrinogen, primary screen, K562 cells, luminescence; Integrin beta-2 (Homo sapiens) + Integrin alpha-M (Homo sapiens), P05107+P11215; AID 1497, 2009; inhibition, % at 10 µM; ATPlite luminescence; Mn2+ added to activate the integrin; actives 0.54% (n = 93,000);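 active = primary inhibition of 50% or more at 10 µM, then 40% or more on retest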
# CYP2C9 act: human CYP2C9 activators, primary screen, biochemical, luminescence; actives 1.4% (n = 96,000); recombinant CYP2C9, luciferin-H conversion; hits give high values; factor 1 = untreated enzyme, 0 = blocked; AID 1024, 2008; Cytochrome P450 2C9 (Homo sapiens), P11712; activation factor at 5 µM;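 active = activation factor of 2 or more for CYP2C9 at a 5 µM dose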;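 also: 0 = sulfaphenazole-blocked wells and 1 = vehicle-only wells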
# CYP2C19 act: human CYP2C19 activators, primary screen, biochemical, luminescence; Cytochrome P450 2C19 (Homo sapiens), P33261; recombinant CYP2C19, luciferin-H EGE luminescence; hits give high values; 0 = fully inhibited enzyme, 1 = untreated enzyme; activation factor at 5 µM; 96,000 tested, under 10 active; AID 1025, 2008;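 active = activation factor of at least 2 at 5 µM in the primary screen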;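 also: 0 = wells with 2.5 mM tranylcypromine and 1 = vehicle-only wells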
# Target sequence (P33261 whole entry, looked up): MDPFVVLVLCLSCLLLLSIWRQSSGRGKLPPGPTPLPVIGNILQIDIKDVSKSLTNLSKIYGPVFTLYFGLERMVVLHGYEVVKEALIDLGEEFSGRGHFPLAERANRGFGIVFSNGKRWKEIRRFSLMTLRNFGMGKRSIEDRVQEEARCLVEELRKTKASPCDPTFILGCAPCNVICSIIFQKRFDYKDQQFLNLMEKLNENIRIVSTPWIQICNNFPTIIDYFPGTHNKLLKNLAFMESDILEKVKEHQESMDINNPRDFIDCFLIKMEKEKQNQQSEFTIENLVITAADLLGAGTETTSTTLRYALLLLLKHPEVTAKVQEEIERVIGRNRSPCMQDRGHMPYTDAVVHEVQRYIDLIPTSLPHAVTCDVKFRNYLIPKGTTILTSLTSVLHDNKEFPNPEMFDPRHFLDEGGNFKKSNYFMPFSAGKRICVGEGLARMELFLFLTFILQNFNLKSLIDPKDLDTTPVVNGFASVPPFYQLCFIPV
# CYP2C9 inh: blockers of cytochrome P450 2C9 activity – biochemical, luminescence, ADME assay, primary screen | P11712 | actives 20% (n = 96,000) | AID 777, 2007 | CYP2C9 Supersomes, luciferin-H conversion | inhibition, % at 5 µM;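 active = blocking of liver enzyme CYP2C9 beyond about 50% at 5 µM, limit read from the data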
# CD11b adhes enh: enhancers of CD11b/CD18 adhesion to fibrinogen, primary screen, K562 cells, luminescence; actives 0.07% (n = 93,000); Integrin beta-2 (Homo sapiens) + Integrin alpha-M (Homo sapiens), P05107+P11215; AID 1499, 2009; activation, % at 10 µM; ATPlite luminescence;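 active = 10 µM primary screen giving 50% or more activity, confirmed by 40% or more on retest at that dose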
# CYP2C19 inh: blockers of cytochrome P450 2C19 activity – biochemical, luminescence, ADME assay, primary screen. inhibition, % at 5 µM. actives 21% (n = 96,000). CYP2C19 Supersomes, luciferin-H EGE luminescence, 30 min. P33261;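 active = CYP2C19 inhibition above a set limit at 5 µM in the primary screen, cut at about 50% in these data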;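 also: plate controls were negative control wells for no effect and 2.5 mM tranylcypromine positive control for full effect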
# Active calls of the source: *; nt = no result given.
SMILES,CD11b adhes inh,CYP2C9 act,CYP2C19 act,CYP2C9 inh,CD11b adhes enh,CYP2C19 inh
COc1ccccc1N1CCN(C(=O)c2ccccc2Oc2ccccc2)CC1,-3.0,0.3,0.3,75.0*,1.7,74.5*
CCN(CCCNC(=O)C1CCCN(S(=O)(=O)CC)C1)c1cccc(C)c1 (centres undefined),6.9,1.2,1,-23.4,-0.8,2.2
C/C(=N\Nc1nc2c(s1)CCCC2)c1ccccc1,9.8,0.2,0.3,81.7*,0.6,71.8*
Fc1ccccc1CSc1nncn1NC/C=C/c1ccccc1,nt,0.8,0.5,17.6,nt,52.8*
O=C(COc1ccccc1)NCC(=O)Nc1ccc(S(=O)(=O)NCc2ccco2)cc1,-3.3,0.4,1.1,56.9*,-2.5,-7.9
C=C(C)CSc1nc(N)cc(=O)[nH]1,-4.2,1,1,-1.3,-1.6,4.0
CCCn1nc(C(=O)N2CCc3ccccc3C2)c2ccccc2c1=O,-12.4,0.6,0.7,37.8,1.6,32.9
O=C(Cc1ccc(Br)cc1)OCC(=O)c1ccc2c(c1)OCCO2,nt,1,1,-2.7,nt,-1.7
CN(c1ccc(C(=O)N2CCCCC2)cc1)S(C)(=O)=O,-10.3,1.2,1.1,-16.1,1.9,-12.6
COc1cccc(/C=N/NC(=O)C(=O)N2CCCC2)c1OC,-5.4,1,1.2,-2.7,1.0,-16.0
O=C(Cn1nc(C(F)F)cc1C1CC1)NCCC1=CCCCC1,9.9,1,0.3,0.3,-3.0,67.5*
CC(=O)c1cccc(NC(=O)N2CCCC2C(=O)NC2CCCCC2)c1 (centres undefined),-0.2,0.8,0.8,22.0,2.2,19.6
CCCCc1nc2n[nH]c(N)c2c2c1CCCC2,-3.0,0.9,0.6,14.0,-3.5,43.1
Cn1c(=O)n(C)c2cc([N+](=O)[O-])c(N3CCN(S(=O)(=O)c4ccc5ccccc5c4)CC3)cc21,-13.7,0.6,0.3,39.6,-2.6,73.4*
Cc1cc(C(=O)O)c(CCCN)s1,-2.3,1.1,1,-8.0,0.7,-4.2
COc1ccccc1NC(=O)CC1C(=O)Nc2c1c(=O)n(C)c(=O)n2C (centres undefined),-2.6,0.4,0.9,57.9*,0.1,10.2
C=CCn1c(Cc2cccs2)nnc1SCC(=O)c1ccc2ccccc2c1,15.1,0.7,0.4,26.9,0.5,55.1*
Cn1c(Cc2ccccc2)nnc1SCC(=O)Nc1ccccc1N1CCOCC1,-17.8,1.1,1,-7.9,2.9,-3.9
CC(=O)N1CCN(C(=S)c2ccc([N+](=O)[O-])cc2)CC1,-34.1,1,0.5,1.7,-1.6,50.7*
CC(=O)c1cnn(-c2cc(Oc3cccc(C)c3)ncn2)c1C,-6.0,0.5,0.5,47.4,-4.5,49.4
CCOC(=O)c1cc2n(c1/N=C/N(C)C)-c1ccccc1C2=O,-7.0,0.4,0.8,61.9*,0.6,21.9
Cc1nnc(C)n1/N=C/c1cc(Br)ccc1O,15.3,0.9,1,14.9,-3.3,0.0
O=C1[C@H]2[C@@H](C(=O)N1c1cccc3ccccc13)C1(C(=O)c3ccccc3C1=O)N1CCC[C@@H]21,0.4,0.7,0.6,26.2,0.4,38.2
N#Cc1c(-c2ccccc2)cc(-c2ccco2)c(C#N)c1N,1.0,0.8,0.7,23.6,79.8,31.2
CCOCCCNC(=O)c1ccc2c(c1)OCO2,0.4,1.1,1.1,-11.9,-1.9,-7.5
COCc1cc(C)nc(SCC(=O)Nc2ccccc2C)c1C#N,-5.0,0.7,0.1,28.0,0.3,94.2*
COc1ccc(CCNC(=O)CSc2nnc(-c3ccccc3)o2)cc1OC,-7.9,0.5,0.2,45.7,-2.0,80.7*
CCCCSc1nnc2nc(C)cc(C)n12,-19.3,1.2,1,-15.2,-1.7,3.7
O=C(NC(=S)Nc1ccccc1)c1csnn1,-4.5,1.1,0.7,-7.2,2.1,34.3
CCSc1nc(C2CC2)cc(-c2ccco2)c1C#N,-2.3,1.3,0.9,-34.5,8.8,13.8
